Test results published in article PMC4336329 (PLoS ONE, 2015).
Hit rate of the full screen: of about 310,000 compounds, about 14,000 (4.5%) showed an effect of 50% or more. The effect is printed as a negative number. The sample as a whole holds a higher share of strong results than the screen did.

Target: human ether-à-go-go-related gene (hERG) potassium channel (human, UniProt Q12809)
Experiment: primary screen, population patch clamp on CHO cells stably expressing hERG; higher = less effect of the substance
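Note: peak tail current of the secondary pulse compared with the same well before compound.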

Chain of human ether-à-go-go-related gene (hERG) potassium channel (Q12809 whole entry, looked up): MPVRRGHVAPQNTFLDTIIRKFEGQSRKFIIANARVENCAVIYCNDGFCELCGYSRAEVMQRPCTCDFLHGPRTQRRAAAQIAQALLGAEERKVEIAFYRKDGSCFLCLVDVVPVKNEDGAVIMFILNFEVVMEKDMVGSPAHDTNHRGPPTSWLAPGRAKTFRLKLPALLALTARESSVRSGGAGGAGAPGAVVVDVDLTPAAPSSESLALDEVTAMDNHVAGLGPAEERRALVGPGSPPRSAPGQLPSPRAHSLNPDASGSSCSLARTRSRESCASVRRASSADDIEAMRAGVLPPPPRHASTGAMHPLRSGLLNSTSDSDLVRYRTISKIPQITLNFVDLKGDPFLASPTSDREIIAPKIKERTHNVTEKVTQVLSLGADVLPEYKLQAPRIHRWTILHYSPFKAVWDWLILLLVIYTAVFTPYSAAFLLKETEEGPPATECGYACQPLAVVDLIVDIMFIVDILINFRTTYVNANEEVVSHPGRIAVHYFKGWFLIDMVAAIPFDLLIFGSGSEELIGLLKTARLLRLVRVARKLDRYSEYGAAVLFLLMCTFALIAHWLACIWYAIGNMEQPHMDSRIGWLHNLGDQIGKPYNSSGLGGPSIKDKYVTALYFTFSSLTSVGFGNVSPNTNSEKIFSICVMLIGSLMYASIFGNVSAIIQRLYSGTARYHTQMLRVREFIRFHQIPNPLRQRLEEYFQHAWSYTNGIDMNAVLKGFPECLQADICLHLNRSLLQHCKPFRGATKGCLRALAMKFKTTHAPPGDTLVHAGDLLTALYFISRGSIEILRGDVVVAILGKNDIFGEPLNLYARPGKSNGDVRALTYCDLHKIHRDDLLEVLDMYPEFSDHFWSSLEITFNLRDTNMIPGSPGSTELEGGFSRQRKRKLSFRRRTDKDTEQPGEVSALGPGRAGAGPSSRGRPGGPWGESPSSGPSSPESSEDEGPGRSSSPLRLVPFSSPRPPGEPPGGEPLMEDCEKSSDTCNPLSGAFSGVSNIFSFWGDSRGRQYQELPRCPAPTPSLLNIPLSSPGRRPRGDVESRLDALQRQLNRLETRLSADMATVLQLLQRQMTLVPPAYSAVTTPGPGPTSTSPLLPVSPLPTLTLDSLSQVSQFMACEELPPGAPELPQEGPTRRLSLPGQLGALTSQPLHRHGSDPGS

Going from `COc1ccccc1CC(=O)Nc1ccc(C(=O)N2CCCCC2)cc1` to `COc1ccccc1-c1cc(C(=O)N2CCCC2)no1`, the “hERG current change (%, negative = inhibition) at 10uM” value falls from 2.21% to -8.67%.

Going from `CCOC(=O)CCNC(=O)N1CCCC(C(=O)c2cc(C)c(OC)c(C)c2)C1` (stereo not drawn) to `COc1ccccc1NS(=O)(=O)c1ccc(O)c(NC(=S)NCC2CCCO2)c1` (stereo not drawn), the “hERG current change (%, negative = inhibition) at 10uM” value rises from 5.81% to 7%.

First: COC(=O)Cc1ccc(NC(=S)N2CCN(CCO)CC2)cc1
Second: CCN1CCN(c2nc(N)c([N+](=O)[O-])c(Nc3ccc(C)cc3)n2)CC1
The “hERG current change (%, negative = inhibition) at 10uM” value of the first is higher: 3.63% for the first, -68.9% for the second.

First: CC1=C(OC(=O)C(C)(C)C)C(C)(C)C(c2ccccc2)OC1=O (stereo not drawn)
Second: CC(C)(C)CN1CCC(n2nccc2NC(=O)c2ccccc2Cl)CC1
The “hERG current change (%, negative = inhibition) at 10uM” value of the first is higher: -13.4% for the first, -20.3% for the second.

Compared with `COc1cccc(C2CC(c3cccc(OC)c3)n3nc(N)nc3N2)c1` (stereo not drawn), `COc1ccc(N2C(=O)c3ccccc3NC23CCC(C)CC3)cc1` (stereo not drawn) is higher in “hERG current change (%, negative = inhibition) at 10uM” value: -4.11% for the first, 4.35% for the second.

First: COc1ccc(-c2nnc(NC(=O)C(C)C)o2)cc1
Second: COC(=O)c1ccc(CSc2ccc3nnc(-c4ccc(OC)cc4)n3n2)o1
The “hERG current change (%, negative = inhibition) at 10uM” value of the first is higher: -3.15% for the first, -44.2% for the second.

First: C=CCn1nnnc1SCC(=O)Nc1cccc(C(F)(F)F)c1
Second: Cc1csc(-c2cnn(-c3ccccc3)c2NC(=O)c2cccc(C(F)(F)F)c2)n1
The “hERG current change (%, negative = inhibition) at 10uM” value of the first is lower: 9.66% for the first, 9.98% for the second.

First: CC(NC(=O)C(C(=O)c1cccc([N+](=O)[O-])c1)n1cc(Cl)ccc1=O)c1ccccc1 (stereo not drawn)
Second: Cc1c(CCOC(=O)c2cccc([N+](=O)[O-])c2)sc[n+]1CC(=O)c1ccccc1.[Br-]
The “hERG current change (%, negative = inhibition) at 10uM” value of the first is higher: -15% for the first, -51.1% for the second.

Compared with `Nc1nc(Nc2ccccc2F)nc(N2CCOCC2)c1[N+](=O)[O-]`, `Nc1nc(Nc2ccccc2F)nc(N2CCCC2)c1[N+](=O)[O-]` is lower in “hERG current change (%, negative = inhibition) at 10uM” value: 4.6% for the first, 4.5% for the second.

Going from `Nc1nc(Nc2ccccc2)nc(N2CCCC2)c1[N+](=O)[O-]` to `CN1CCN(c2nc(Nc3ccccc3)nc(N)c2[N+](=O)[O-])CC1`, the “hERG current change (%, negative = inhibition) at 10uM” value falls from -34.5% to -40.6%.

First: CCN1CCN(c2nc(Nc3cccc(F)c3)nc(N)c2[N+](=O)[O-])CC1
Second: CCN1CCN(c2nc(Nc3ccccc3)nc(N)c2[N+](=O)[O-])CC1
The “hERG current change (%, negative = inhibition) at 10uM” value of the first is higher: -62.6% for the first, -63% for the second.

Going from `CCN1CCN(c2nc(N)c([N+](=O)[O-])c(Nc3cccc(C)c3)n2)CC1` to `CCN1CCN(c2nc(N)c([N+](=O)[O-])c(Nc3ccc(C)c(C)c3)n2)CC1`, the “hERG current change (%, negative = inhibition) at 10uM” value rises from -45% to -6.91%.

Going from `CCN1CCN(c2nc(Nc3ccccc3F)nc(N)c2[N+](=O)[O-])CC1` to `Nc1nc(Nc2cccc(F)c2)nc(N2CCOCC2)c1[N+](=O)[O-]`, the “hERG current change (%, negative = inhibition) at 10uM” value rises from -56.6% to -26.7%.

Going from `Cc1cccc(Nc2nc(N)c([N+](=O)[O-])c(N3CCC(C)CC3)n2)c1` to `O=C(Nc1ccnn1C1CCN(Cc2ccccn2)CC1)c1cccc(F)c1`, the “hERG current change (%, negative = inhibition) at 10uM” value rises from -15.7% to -7.3%.

Going from `CC12CN3CC(C)(CN(C1)C3c1cccnc1)C2=O` (stereo not drawn) to `CC1CN(C2=NC(=O)/C(=C/c3ccncc3)S2)CC(C)O1` (stereo not drawn), the “hERG current change (%, negative = inhibition) at 10uM” value falls from -0.24% to -14.5%.

Compared with `CC(NCc1ccco1)C(=O)N1CCc2ccccc2C1.Cl` (stereo not drawn), `O=C(NCc1ccco1)c1ccc(Cn2cc([N+](=O)[O-])cn2)o1` is lower in “hERG current change (%, negative = inhibition) at 10uM” value: 14% for the first, -10.3% for the second.

First: O=C(COc1ccccc1)Nc1ccc2c(c1)C(=O)N(CC1CCCO1)C2=O (stereo not drawn)
Second: O=C(CN1C(=O)c2ccccc2C1=O)NCC(=O)OCC(=O)c1ccc(Cl)cc1
The “hERG current change (%, negative = inhibition) at 10uM” value of the first is lower: 6.03% for the first, 16.2% for the second.

Going from `O=C1c2cccc3c(N4CCCCC4)ccc(c23)C(=O)N1c1cccc(O)c1` to `O=C(Nc1cccnc1)c1ccc(S(=O)(=O)N2CCCCCC2)cc1`, the “hERG current change (%, negative = inhibition) at 10uM” value falls from 32.6% to 5.14%.

First: CNC(=O)c1c(NC(=O)c2ccc(N3C(=O)CCC3=O)cc2)sc2c1CCCC2
Second: Cc1cc(NC(=O)C2CCCCC2)nc2c1c(=O)oc1ccccc12
The “hERG current change (%, negative = inhibition) at 10uM” value of the first is lower: -13.3% for the first, 3.61% for the second.

First: CCOc1cc(NC(=O)c2ccccc2C)c(OCC)cc1NC(=O)C1=Cc2ccccc2OC1
Second: CCOc1ccc2nc(N(CCN(C)C)C(=O)c3cc4ccccc4cc3OC)sc2c1.Cl
The “hERG current change (%, negative = inhibition) at 10uM” value of the first is higher: 9.99% for the first, 1.72% for the second.

Compared with `CC(C)(C)NC(=S)NC(=O)C12CCC3CC(CC(C3)C1)C2`, `Cc1c(CCOC(=O)C23CC4CC(CC(C4)C2)C3)sc[n+]1Cc1ccccc1.[Cl-]` is lower in “hERG current change (%, negative = inhibition) at 10uM” value: 6.45% for the first, -8.89% for the second.

Compared with `O=C(Nc1ccnn1C1CCN(Cc2ccc(CO)o2)CC1)c1ccccc1`, `O=C(Nc1ccnn1C1CCN(Cc2ccc(CO)o2)CC1)c1ccccc1Cl` is lower in “hERG current change (%, negative = inhibition) at 10uM” value: 1.16% for the first, -0.636% for the second.

Going from `CC(C)=CCN1CCC(n2nccc2NC(=O)c2ccccc2Cl)CC1` to `O=C(Nc1ccnn1C1CCN(C/C=C/c2ccccc2)CC1)c1ccccc1Cl`, the “hERG current change (%, negative = inhibition) at 10uM” value falls from -57.9% to -83.8%.

First: O=C(Nc1ccnn1C1CCN(C/C=C/c2ccccc2)CC1)c1cccc(F)c1
Second: O=C(Nc1ccnn1C1CCN(C/C=C/c2ccccc2)CC1)c1ccccc1
The “hERG current change (%, negative = inhibition) at 10uM” value of the first is higher: -70.9% for the first, -73.7% for the second.

Compared with `O=C(Nc1ccnn1C1CCN(C2CCOCC2)CC1)c1cccc(F)c1`, `O=C(COC(=O)c1c(F)cccc1Cl)NC(=O)Nc1ccc2c(c1)OCCO2` is higher in “hERG current change (%, negative = inhibition) at 10uM” value: -1.9% for the first, 12.4% for the second.

Compared with `COc1cc(/C=N\NC(=O)c2ccc(C)nc2)ccc1OC(=O)c1cccc(F)c1`, `COc1ccc(C(=O)OCCc2sc[n+](CC(=O)c3ccccc3)c2C)cc1.[Br-]` is lower in “hERG current change (%, negative = inhibition) at 10uM” value: -8.51% for the first, -48.9% for the second.

Compared with `Cc1ccc(S(=O)(=O)/N=C(/Nc2ccc(F)cc2F)c2ccccc2)cc1`, `Cc1ccc(C(=O)OCCc2sc[n+](Cc3ccccc3)c2C)cc1.[Cl-]` is lower in “hERG current change (%, negative = inhibition) at 10uM” value: 12.9% for the first, -70.1% for the second.

Compared with `COC(=O)c1ccc(NC(=S)Nc2cccc(C)n2)cc1`, `CCOC(=O)c1ccc(NC(=O)c2nn(CC)cc2Br)cc1` is higher in “hERG current change (%, negative = inhibition) at 10uM” value: -0.48% for the first, 5.3% for the second.

First: CC(=NCCO)c1c(O)n(C2CCCCC2)c(=O)[nH]c1=O
Second: CCN1CCCC1CNC(=O)c1ccc2c(c1)N(Cc1cccc(Cl)c1)C(=O)c1ccccc1S2(=O)=O (stereo not drawn)
The “hERG current change (%, negative = inhibition) at 10uM” value of the first is higher: -5.36% for the first, -39.7% for the second.

Going from `Cc1cccc2sc(N(CCN3CCOCC3)C(=O)CCS(=O)(=O)c3ccccc3)nc12.Cl` to `CCCC(=O)N(CCN1CCOCC1)c1nc2c(C)cccc2s1.Cl`, the “hERG current change (%, negative = inhibition) at 10uM” value rises from -13.3% to -7.14%.

Compared with `CCOc1ccc2nc(N(Cc3ccccc3)C(=O)CCNC(C)=O)sc2c1`, `COc1ccc2nc(N(Cc3ccccc3)C(=O)CCNC(C)=O)sc2c1` is higher in “hERG current change (%, negative = inhibition) at 10uM” value: -61% for the first, -8.54% for the second.

Going from `CC(=O)NCCC(=O)N(Cc1ccccc1)c1nc2c(C)cccc2s1` to `Cc1c(CCOC(=O)c2ccccc2)sc[n+]1Cc1ccccc1.[Cl-]`, the “hERG current change (%, negative = inhibition) at 10uM” value rises from -57.4% to -32.7%.

Going from `CC(NC(=O)c1cc(F)c(F)cc1Cl)c1ccncc1` (stereo not drawn) to `CCCc1ccc(C(C)NC(=S)NCc2ccc(F)cc2)cc1` (stereo not drawn), the “hERG current change (%, negative = inhibition) at 10uM” value rises from 1.1% to 18.6%.

First: CCOc1ccc(C(=O)OCC(=O)NC(C)C)cc1
Second: CCOc1ccc(-c2nnc3ccc(SCc4ccc(C(=O)OC)o4)nn23)cc1
The “hERG current change (%, negative = inhibition) at 10uM” value of the first is higher: 22.3% for the first, -24.4% for the second.

Going from `CCN(CC)C(=O)C(=O)N/N=C/c1ccc(F)cc1` to `COC(=O)c1ccc(CSc2ccc3nnc(-c4ccc(F)cc4)n3n2)o1`, the “hERG current change (%, negative = inhibition) at 10uM” value falls from 18.7% to -29.1%.

First: COC(=O)c1ccc(CSc2ccc3nnc(-c4cccc(F)c4)n3n2)o1
Second: COC(=O)c1ccc(CSc2ccc3nnc(-c4ccccc4)n3n2)o1
The “hERG current change (%, negative = inhibition) at 10uM” value of the first is lower: -62% for the first, -53.5% for the second.

Compared with `COC(=O)c1ccc(CSc2ccc3nnc(-c4ccc(OC)c(OC)c4)n3n2)o1`, `COC(=O)c1ccc(CSc2ccc3nnc(-c4ccccn4)n3n2)o1` is lower in “hERG current change (%, negative = inhibition) at 10uM” value: -15.1% for the first, -62.8% for the second.

Compared with `CSc1nccc(Oc2cncc(Cl)c2)n1`, `Cc1[nH+]csc1CCOC(=O)c1ccc([N+](=O)[O-])cc1.[Cl-]` is lower in “hERG current change (%, negative = inhibition) at 10uM” value: 8.61% for the first, -35.4% for the second.

Compared with `CC(NC(=S)Nc1ccc(Cl)cc1)C(c1ccccc1)N1CCOCC1` (stereo not drawn), `Cc1c(CCOC(=O)c2ccccc2)sc[n+]1CC(=O)c1ccc(Br)cc1.[Br-]` is lower in “hERG current change (%, negative = inhibition) at 10uM” value: -13% for the first, -77% for the second.

Compared with `COc1ccc(N=C2C(=O)N3c4c(cccc42)C(C)=CC3(C)C)cc1`, `Cc1c(CCOC(=O)c2ccc([N+](=O)[O-])cc2)sc[n+]1CC(=O)c1ccccc1.[Br-]` is lower in “hERG current change (%, negative = inhibition) at 10uM” value: 9% for the first, -63.7% for the second.

First: Cc1c(CCOC(=O)c2cc([N+](=O)[O-])cc([N+](=O)[O-])c2)sc[n+]1CCCCS(=O)(=O)[O-]
Second: Cc1c(CCOC(=O)c2cc([N+](=O)[O-])cc([N+](=O)[O-])c2)sc[n+]1CC(=O)c1ccccc1.[Cl-]
The “hERG current change (%, negative = inhibition) at 10uM” value of the first is higher: 23.4% for the first, 5.96% for the second.

Compared with `Cc1sc[n+](CC(=O)c2ccc(Br)cc2)c1C.[Br-]`, `Cc1c(CCOC(=O)c2cc([N+](=O)[O-])cc([N+](=O)[O-])c2)sc[n+]1CC(=O)c1ccc(Br)cc1.[Br-]` is lower in “hERG current change (%, negative = inhibition) at 10uM” value: -12.7% for the first, -40.7% for the second.
